Results on 49 molecules are retold here after PubChem BioAssay AID434973 (Sanford-Burnham Center for Chemical Genomics, 2010).

Among all 330,000 compounds or so, about 4,900 (1.5%) were called active. The sample holds actives, similar compounds and a random draw of the others, so the mix is not that of the screen. Unmarked numbers belong to inactive results.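 The calls were made as follows: active = inhibition above about 50% at the single test dose (limit read from the data); inactive = the rest.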

As usually defined, the inhibition is the relative decrease from the control value, in per cent.

For this test, the target named is Sentrin-specific protease 7 (Homo sapiens) (UniProt Q9BQF6). Description: SENP7 protease inhibitors, primary screen, biochemical, luminescence, uHTS (AID 434973).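 Also: plate controls were DMSO with enzyme for no effect and no enzyme buffer wells for full effect.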 The settings on record: recombinant SENP7, Z-RLRGG-aminoluciferin luminescence, 40 min; at 5 µM; hits give high values.
In the case of `O=c1c2ccccc2ncn1/N=C/c1ccccc1`, the inhibition is 88.5% (active).

In the case of `O=C(NCc1ccccn1)Nc1ccc(Cl)cc1`, the inhibition was 0.805%. Turning to `COc1ccc(C2C(C(C)=O)=C(O)C(=O)N2CCc2c[nH]c3ccccc23)cc1` (centres undefined), the inhibition is 0.562%.

Consider `Cc1ccccc1NC(=O)C(C)OC(=O)CCC(=O)N(CC(C)C)c1c(N)n(CC(C)C)c(=O)[nH]c1=O` (centres undefined), for which the inhibition was 9.72%.

Regarding `CCOc1ccc(N2C(=O)/C(=C/c3ccc(C)o3)N(C)C2=S)cc1`, the inhibition is 6.54%. In the case of `Cc1nc2nc(CSc3nc4ccccc4s3)cc(=O)n2[nH]1`, the inhibition was -13.3%.

As to `COc1cc(/C=N/Nc2nc3ccccc3s2)ccc1O`, the inhibition was 81.9% (active). Regarding `O=C(NNc1ccccc1Cl)C(O)(c1cccc(C(F)(F)F)c1)c1cccc(C(F)(F)F)c1`, the inhibition is 1.97%. As for `CCN(CC)CCn1c2c(c(SCC(=O)Nc3nc4ccccc4s3)nc1=O)CCCC2`, the inhibition is 4.47%. Turning to `CCOc1ccc(NC(=S)N2CCC(NC(=O)c3ccccc3)CC2)cc1`, the inhibition is -5.22%. As to `CC(C)n1cnc2c(NCc3ccccc3)cc(N[C@@H](CO)Cc3ccccc3)cc21`, the inhibition is 35.9%. For the molecule `Cc1cccc(S(=O)(=O)N2CN(CC3CCCO3)c3nc4ccccc4nc32)c1` (centres undefined), the inhibition is -0.481%. In the case of `O=C1CC(Cc2ccccc2)C(=O)N1c1ccc(Cl)cn1` (centres undefined) it was -5.29%; in that of `Cc1cnc(C(=O)OCC(=O)N2CCc3ccccc32)cn1`, -1.46%. Take `Cn1c2c(c(=O)n(C)c1=O)C1c3ccccc3OCC1C(C)(C)O2` (centres undefined): the inhibition was -0.167%. Regarding `O=C(COC(=O)/C=C/c1cccc(Cl)c1)NCc1cccs1`, the inhibition is 15%. For `CCc1ccc(OCC(=O)OCC(=O)c2c(N)n(C)c(=O)n(C)c2=O)cc1`, the inhibition is -1.23%.

Turning to `Cc1ccccc1N/N=C/c1ccc(N2CCOCC2)cc1`, the inhibition is -3.84%. For the molecule `O=C(Nc1ccc(NC(=O)c2ccc3c(c2)OCO3)cc1)c1cccc(Cl)c1`, the inhibition was 1.85%.

Regarding `Cc1sc(NC(=O)c2ccc3ncsc3c2)c(C(N)=O)c1C`, the inhibition was 77.9% (active). Consider `Cc1csc(SCC(=O)Nc2sccc2C#N)n1`, for which the inhibition was 94% (active). As to `CC(Oc1ccc(Br)cc1Br)C(=O)NC1CCCC1` (centres undefined), the inhibition is 4.39%.

Take `O=C(c1cccc([N+](=O)[O-])c1)N1CCN(C(=O)c2ccco2)CC1`: the inhibition is 3.1%.

With `COc1ccc(CNC(=O)COc2ccccc2C(=O)c2cnn(-c3ccccc3)c2)cc1OC`, the inhibition was 60.9% (active). With `COc1ccc(-n2cnnc2SCC(=O)Nc2cccc([N+](=O)[O-])c2)cc1`, the inhibition is -4.85%. In the case of `O=C(COC(=O)c1ccc2ncsc2c1)Nc1ccc(Cl)cc1` it was -7.82%; in that of `Cc1ccc(-n2nc3ccc(NC(=O)/C=C/c4ccco4)cc3n2)cc1C`, -3.4%. In the case of `COc1ccc(-c2csc(Cc3nc(O)cs3)n2)cc1`, the inhibition is 23.1%.

Take `O=C(Nc1ccc(N2CCOCC2)cc1)c1cccc(S(=O)(=O)N2CCOCC2)c1`: the inhibition was 8.65%.

As to `CCC(=O)Nc1ccc2nn(-c3ccc(F)cc3)nc2c1`, the inhibition is 81.9% (active).

For `O=C(COC(=O)CNS(=O)(=O)c1ccc(F)c(F)c1F)NC1CCCC1`, the inhibition is 4.55%.

In the case of `O=C(Nc1ccc(-c2nnc(-c3ccccc3)o2)cc1)C1CCCO1` (centres undefined), the inhibition was 60.2% (active). For `Cc1cc(Nc2ccc(Br)cc2)nc2ccccc12`, the inhibition is 0.988%. For the molecule `CN1C(=O)/C(=C\c2cc(Br)cs2)c2ccccc21`, the inhibition is 80.9% (active). On to `Cc1ccc(OCC(=O)Nc2ccccc2Sc2ccc(Cl)cc2)c([N+](=O)[O-])n1`, for which the inhibition is 3.81%. In the case of `O=C(/C=C/c1ccc2c(c1)OCO2)NCc1cn2cc(Cl)ccc2n1` it was 0.536%; in that of `O=C1c2ccccc2C(=O)N1Cc1cc(-c2ccccc2Cl)no1`, -0.976%. Consider `Fc1ccccc1-c1cc2cc3c(cc2cn1)OCO3`, for which the inhibition is 77.3% (active).

Take `O=C(NCCC1=CCCCC1)C1CCN(Cc2cnn(-c3ccccc3)c2-n2cccc2)CC1`: the inhibition was -3.45%. `Cn1c(COc2ccc(Cl)cc2)nc2ccccc2c1=O`: the inhibition is -3.98%. In the case of `C/C(=N\NC(=O)c1ccoc1C)c1ccccc1O` it was 51.5% (active); in that of `CCC(CO)Oc1cc(NCc2ccccc2)c2ncn(C3CCCC3)c2c1` (centres undefined), 8.26%.

Take `CC1CCN(C(=O)c2ccc(CSc3ccc(Cl)cc3)cc2)CC1`: the inhibition was -2.26%. In the case of `O=C(CN1C(=O)NC2(CCCC2)C1=O)NCC1CCCO1` (centres undefined) it was 4.93%; in that of `Brc1ccc2nc(N3CCCC3)sc2c1`, 93.4% (active). In the case of `CC(NC(=O)c1ccco1)c1ccc2c(c1)OCO2` (centres undefined) it was 9%; in that of `[O-][N+]12CCCCC1CCCC2CO` (centres undefined), 5.46%; in that of `CC(=O)OCc1cc(=O)n(C)c(=O)n1C`, 6.2%. Regarding `CCCc1nc2ccccc2c(=O)n1/N=C/c1ccc(O)c(O)c1`, the inhibition was -1.91%.
